Records with an inconclusive call do not appear. Where a call stands in place of a potency, no number is given. Active and inactive are the calls of the source. Calls follow the shape of the dose curve; as a rule, active = well fitted inhibition curve with a large enough effect; inconclusive = small, poorly fitted or top-dose-only effect; inactive = flat fitted curve, though single readings scatter. Peptide text beside a SMILES is read from it.
tested on: CP305; assay: qHTS profiling for inhibitors of Plasmodium falciparum proliferation (AID 504749); also: nearly all actives have a fitted effect of over 60% in size; conditions: P. falciparum in erythrocytes, SYBR Green DNA, 72 h; series mostly up to 12.8 µM
Procedure, shortened: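 SYBR Green fluorescence (ex 485 nm, em 535 nm) reports parasite DNA after 72 h compound exposure of infected red cells at 0.3% parasitemia, 2.5% hematocrit; signal normalized to 0.29 uM artemisinin and vehicle wells.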
Potency is read from the fitted curve at half-maximal effect.

SMILES	Potency
CN(C)CCCOC1C(C(O)CO)OC2OC(C)(C)O[C@@H]21 (some centres not stated)	inactive
CCC(C)C(=O)OC1CCC=C2C=CC(C)C(CCC3CC(O)CC(=O)O3)[C@@H]21 (some centres not stated)	inactive
CC(=O)OC1CCC2C3CCc4cc(O)ccc4C3CCC12C (configuration not stated)	inactive
CC[C@@]12CCCN3CCc4c(n(c5ccccc45)[C@](O)(C(=O)OC)C1)C32 (some centres not stated)	inactive
NC(C(=O)O)[C@@H]1CC(Cl)=NO1 (some centres not stated)	1510 nM (active)
CN1CC(=O)N=C1N	inactive
OCC1OC([S-])[C@H](O)C(O)C1O.[Au+] (some centres not stated)	inactive
CC(C)C1CCC(C(=O)NC(Cc2ccccc2)C(=O)O)CC1 (configuration not stated)	inactive
CCC(CCC(C)C1CCC2C3CC=C4CC(O)CC[C@@]4(C)C3CC[C@@]12C)C(C)C (some centres not stated)	inactive
C[C@]12CCC(=O)C=C1CCC1C2C(=O)C[C@]2(C)C1CC[C@]2(O)C(=O)CO (some centres not stated)	inactive
OCC1O[C@H](OC2C(CO)O[C@@](O)(CO)C2O)C(O)C(O)C1O (some centres not stated)	inactive
CC1(C)OC2CO[C@]3(COS(N)(=O)=O)OC(C)(C)OC3C2O1 (some centres not stated)	inactive
CC1(C)OC2CC(=O)OC[C@@]23C1CC(=O)[C@]1(C)C3CC[C@@]2(C)C(c3ccoc3)OC(=O)C3O[C@@]321 (some centres not stated)	inactive
CCOC(=O)C1=CC(OC(CC)CC)C(NC(C)=O)C(N)C1 (configuration not stated)	inactive
COC(=O)C(Cc1ccccc1)NC(=O)C(N)CC(=O)O (stereo not drawn) (H-Asp-Phe-OMe; configuration not given here)	inactive
C[C@]12C=CC(=O)C=C1CCC1C2C(O)C[C@]2(C)C1CC[C@]2(O)C(=O)CO (some centres not stated)	inactive
CC1(C)S[C@H]2C(NC(=O)[C@@H](N)c3ccc(O)cc3)C(=O)N2[C@@H]1C(=O)O (some centres not stated)	inactive
